# Measurements as given in the OligoGym collection.
# Biological target: KCND2
# Assay: pooled miR-30 sensor sort-seq; sequence = guide strand
# Conditions: shRNA
# Further: reference of the scale not given here.
row,Sequence,sensor-assay potency score (higher = more potent)
1,TTGTCTGTCATCACCAGCCCAA,-0.744
2,TTGTTCGTCCACAAACTCGTGA,-0.0668
3,TTGTATACTACCTTGATGGCTT,0.674
4,TAGAACACCAGGGCCATCGTGC,-0.481
5,TTCTGAGGCACAACTCTTCAGT,-0.605
6,TCAGCGAACAGATAGAACCAAA,-1.25
7,TTGTACTCCTCATAACAGCAGT,-0.753
8,TTAAAGATCCTGAAGACCCGGA,0.918
9,ATTAACAGTTGCAACTTCCATG,-0.92
10,TTTGTCTGCTCGTTGATTCTGG,-0.31

# Biological target: KCNE1
# Assay: as above
# Conditions: shRNA
row,Sequence,sensor-assay potency score (higher = more potent)
1,TCGATGTAGACGTTGAATGGGT,-0.608
2,TTGCCAGGCATCGGACTCGATG,-1.64
3,TTGTTCTATGGCCAGATGGTTT,-1.5
4,TTTAGAGAAACAGTGAAACAGT,-0.257
5,TTCGAGTGCTCCAGCTTCTTGG,-0.829
6,TTCTTGGAGCGGATGTAGCTCA,-0.819
7,TCAACGACATAGCACGACCTGT,-0.979
8,TTTTCAACGACATAGCACGACC,-1.08
9,TCCAGCTTGCCGTCACTGCTGC,-1.06
10,TTGTCCTTCTCTTGCCAGGCAT,-1.07
11,TAGAGAAACAGTGAAACAGTGT,0.334
12,TCGGACTCGATGTAGACGTTGA,-0.164

# Biological target: KCNH5
# Assay: as above
# Conditions: shRNA
row,Sequence,sensor-assay potency score (higher = more potent)
1,TTCGTGTTTGACTTCCTGCAGT,-0.357
2,TTTCTTCACATCACTGATCTTA,0.0331
3,TAAACAAGACAGCAGATCGATC,-1.19
4,TTCCACTGTCACAAGAATCTGT,0.6
5,TTTTCTTGTACAGAAGAACTTC,0.0958
6,TTGAACTTCTGGAAGAGCTTTC,-0.184
7,TTGAACAACGTAATATCCTTGA,0.815
8,TATACAAGCAATATCTATGTTT,-0.652
9,TGAGACACTAAAAATATCCTGA,0.518
10,TTACATATCAAAATCCATGTGT,0.412
11,TAGAGTTTTAGGAAGTCCCGTA,-0.0513
12,TTTGAACAACGTAATATCCTTG,-0.17

# Biological target: KCNJ11
# Assay: as above
# Conditions: shRNA
row,Sequence,sensor-assay potency score (higher = more potent)
1,TAGCATAGTGACAAGTGCCTTG,0.123
2,TAGTCCACAGAGTAACGTCCGT,-0.814
3,ATCAATGACATGGTAGATGATC,-1.55
4,TCATCGGCCAGGTAGGAGGTGC,-0.639
5,TACAATGGGCACAAAGCGCTGG,0.352
6,TTTGACGGTGTTGCCAAACTTG,-0.73
